# Test results published in the supplement of paper PMC10338343.
# ± gives the standard deviation.
# Tested on: MILI (PIWIL2) piRISC loaded with piRNA #1 (26 nt)
# Test: pre-steady-state target cleavage rate (min^-1); guide: piRNA #1 5'p-UGAGGUAGUAGGUUGUAUAGUAUCCA; MIWI and MILI are mouse PIWI proteins and EfPiwi is from a freshwater sponge; tags in brackets are library labels; higher = faster piRNA-guided slicing of the target
# Conditions: auxiliary factor: 500 nM mouse GTSF1
# Outline: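 The pre-steady-state cleavage rate was calculated from a burst-and-steady-state fit. Data came from Cleave-'n-Seq, in which […] transcribed, DNA-blocked target RNA library was mixed with 1 nM active affinity-purified piRISC carrying one synthetic guide, with or without 500 nM GTSF1 partner protein, in HEPES–potassium acetate buffer at 33 °C for 0–8 or 0–960 min. Uncleaved targets were sequenced and normalised to depth and to weakly complementary targets, three trials were pooled, and k3 was capped at 0.0001 min^-1.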
# 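Note: 1 nM active piRISC with 0.1 nM target library at 33 °C single turnover.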
row,Sequence,pre-steady-state target cleavage rate
1,GGAGAGGAUACAUUACAACCUACUACCUCA,0.148 ± 0.012
2,GGAGACCUAUGUAUACAACCUACUACAUCA,0.0269 ± 0.0059
3,GGAGACCUAUGAAUAACAACCUACUACCUCA,0.00368 ± 0.0026
4,GGAGACCUAUGAAUACAAGCUACUACCUCA,0.0349 ± 0.0069
5,GGAGACCAUACUAUACAGCCUACUACCUCA,0.157 ± 0.02
6,GGAGACCUAUGAUAACAACGUACUACCUCA,0.00353 ± 0.0022
7,GGAGACCUAUGAUAUGUACCUACUUGCUCA,< 0.0001
8,GGAGACCUUACUAUACAACCUACAACGUCA,0.0109 ± 0.0043
9,GGAGACCUAUGAUAUGAACUACUACCUCA,0.00657 ± 0.0021
10,GGAGUGGAUACUUUACAACCUACUAGCUCA,0.0406 ± 0.0075
11,GGAGACCUAUGUAUACAACCUACUACCUCC [g2:g19:cont:t1C],0.0539 ± 0.0077
12,GGAGACCUAACUAUACAUCCUACUAGCUCA,0.162 ± 0.042
13,GGAGACCUAUGUAUAUCAACCUACUACCUCA,0.00312 ± 0.0027
14,GGAGACCAUACUAUUCAACCAACUACCUCA,0.00316 ± 0.0029
15,GGAGACCUAUGAUAUGAACCUACAACGUCA,< 0.0001
16,GGAGACCUUACUAUACAACCUAACUACCUCA,0.0162 ± 0.0034
17,GGAGACCUAUCUAUACAACCUACUAGCUCA,0.0827 ± 0.014
18,GGAGUGGAUACUAUACAACCUACUACCAGA,0.034 ± 0.0071
19,GGAGACCUAACUAUUCUACCUACUACCUCA,0.104 ± 0.021
20,GGAGACCUAUGAUAACAUCCUACUAGCUCA,0.00409 ± 0.0032
21,GGAGACGAUUGUAUACAACCUACUACCUCA,0.0734 ± 0.0068
22,GGAGACCUAUGAUAUGUUCCUACUACCUGCA,< 0.0001
23,GGAGACCUUACUAUUCAAGCUACUACCUCA,0.235 ± 0.013
24,GGAGACCUAUGAUUACAAGCUACUACCACA,0.0854 ± 0.022
